High-throughput results: PubChem BioAssay, several laboratories
Candida biofilm: clotrimazole potentiators killing Candida biofilms, primary screen, with clotrimazole, Alamar Blue; C. albicans biofilm + clotrimazole; inhibition, % at 6 µM; hit rate 0.14% among 85,000;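 active = inhibition above 20%; inactive = inhibition below 20%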;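 also: preformed 24 hr biofilms exposed to compound for 48 hr; 0% = biofilm without compound and 100% = blank killed by clotrimazole plus chlorhexidine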
GALR2 agonist: GALR2 receptor agonists, primary screen, cell-based. Galanin receptor type 2 (Homo sapiens), O43603. GALR2-expressing cells, agonist activation read-out. activation, % (no concentration beside the values). hit rate 0.48% among 140,000. AID 803, 2007; in the data active = activation above about 5%, passing the limit was not always enough;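 also: 0% = vehicle buffer wells and 100% = reference agonist at full effect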
S1P2 antag: human S1P2 receptor antagonists, primary screen, cell-based. hit rate 0.21% among 97,000. cell-based S1P2 antagonist assay, inhibition at 5 uM. inhibition, % at 5 µM; in the data active = inhibition above about 45%;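 also: CRE beta-lactamase reporter cells expressing human S1P2 stimulated with S1P; 0% = agonist at EC80 alone and 100% = agonist plus reference antagonist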
Target sequence (O95136 whole entry, looked up): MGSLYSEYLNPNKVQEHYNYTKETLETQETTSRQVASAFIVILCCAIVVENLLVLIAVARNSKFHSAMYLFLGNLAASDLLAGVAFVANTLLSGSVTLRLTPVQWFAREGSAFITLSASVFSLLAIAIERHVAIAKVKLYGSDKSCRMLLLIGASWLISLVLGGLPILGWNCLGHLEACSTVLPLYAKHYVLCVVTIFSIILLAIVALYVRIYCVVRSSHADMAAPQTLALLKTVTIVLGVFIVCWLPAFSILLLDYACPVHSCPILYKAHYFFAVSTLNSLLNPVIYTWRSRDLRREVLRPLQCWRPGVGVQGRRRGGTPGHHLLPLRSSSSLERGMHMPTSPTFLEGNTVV
Phagocyt inh: inhibitors of macrophage phagocytosis, primary screen, imaging, J774A.1 cells, IgG beads; J774A.1 macrophage IgG-bead phagocytosis; inhibition, % at 5 µM; hit rate 0.07% among 110,000; AID 1029, 2008;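 active = inhibition above the mean of the plate negative controls plus 5 SD, cut at about 13% in these data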;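 also: phagocytic index as fraction of beads internalized from green versus red external bead signal; plate controls were DMSO negative control for no effect and cytochalasin-D positive control for full effect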
GALR2 antag: GALR2 antagonists in receptor-expressing cells, primary screen | Galanin receptor type 2 (Homo sapiens), O43603 | antagonist mode | inhibition, % at 4 µM | hit rate 0.39% among 140,000 | AID 828, 2007; in the data active = inhibition above about 27%;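 also: cells stimulated with galanin 1-16 at roughly its EC80; 0% = agonist challenge control and 100% = basal control without agonist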
S1P2 ag: S1P2 receptor agonists, primary screen, cell-based; S1P2-expressing cell line, agonist reporter read-out; activation, % at 4.5 µM; hit rate 0.46% among 97,000; in the data active = activation above about 16%;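 also: 0% = vehicle low control and 100% = maximal reference agonist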
Starred values were filed as active, the others as inactive; . = no result shown; [ ] = dose if it differs, or a comment. Hits are enriched below; roughly 1.3% of the tested compounds scored in any of these assays.

SMILES	Candida biofilm	GALR2 agonist	S1P2 antag	Phagocyt inh	GALR2 antag	S1P2 ag
CCCCNC(=O)COC(=O)c1cc(C)nc2ccccc12	5.8	-1.1	-1.6	-0.6	-6.6	-3.3
CCC(C)n1c(SCc2ccc([N+](=O)[O-])cc2)nc2ccsc2c1=O (stereo not drawn)	.	-0.9	.	1.9	-1.6	.
Cc1ccc(S(=O)(=O)c2cc3c(=O)n4ccccc4nc3n(C)c2=N)cc1	-2.1	4.7	.	-4.8	-1.4	.
CC(O)C1C(=O)OC2(C)CC(C)(C)NC(=S)N12 (stereo not drawn)	.	-2.9	-2.5	.	24.1	44.0*
O=C(c1ccco1)N1CCN(C(c2ccc(Cl)cc2)c2nnnn2Cc2ccccc2)CC1 (stereo not drawn)	11.1	0.2	-10.7	.	-5.2	-2.7
COc1ccc(C2=NOC(CN3C(=O)c4ccccc4S3(=O)=O)C2)cc1 (stereo not drawn)	1.7	-3.4	-5.2	37.5*	9.0	-7.4
O=C1N=C(N2CCN(c3ccccc3)CC2)SC1Cc1ccccc1 (stereo not drawn)	.	-1.9	.	.	10.0	.
Cc1cc(C)n(CC(O)Cn2c3ccccc3c3ccccc32)n1 (stereo not drawn)	0.3	-0.9	-11.0	1.4	7.8	-4.0
CN(CCOC(=O)c1ccco1)Cc1ccccc1	70.4*	0.0	-11.1	1.1	-20.2	-5.4
OCCn1c(CSc2nnc(-c3ccco3)n2-c2ccccc2)nc2ccc(Cl)cc21	5.4	-0.3	-23.4	-1.5	-21.3	33.6*
O=C1c2ccccc2S(=O)(=O)N1CC1CC(c2ccccc2)=NO1 (stereo not drawn)	-2.2	-0.1	-11.3	-0.8	-2.8	-4.1
COc1cccc(NC(=O)c2ccccc2-c2nc(-c3cccc(C)c3)no2)c1	0.7	-0.7	11.3	-1.0	-4.3	-3.2
COc1ccc(N(C(=O)Cc2cccs2)C(C(=O)NC2CCCCC2)c2cccn2C)cc1OC (stereo not drawn)	.	-1.7	-21.9	.	-15.3	-10.1
Cc1ccccc1-n1c(SCc2cc(=O)n3ccccc3n2)nc2[nH]ncc2c1=O	8.7	0.1	-44.7	-1.2	2.1	24.1*
Cc1nc2ccccn2c1P(=O)(N1CCCCC1)N1CCCCC1	8.8	-0.9	-4.7	.	-8.9	-4.0
O=C(Cn1nnc2ccccc21)c1ccccc1	.	-2.0	.	-8.3	11.8	.
O=C(N/N=C/c1ccc(O)cc1)c1[nH]c2ccc(Br)cc2c1-c1ccccc1	.	4.7	.	-6.8	18.8	.
Cc1cc(C)n(-c2nc(NCCCO)c3c4c(sc3n2)CCCC4)n1	8.4	35.7*	3.8	0.3	-25.8	-0.4
CC(C)(C)c1cc(S(=O)(=O)CCc2ccccn2)cc(C(C)(C)C)c1F	-1.6	-2.0	-6.6	153.3*	-10.9	-3.5
CCN(CC)c1ccc2cc(S(=O)(=O)c3ccc(C)cc3)c(=O)oc2c1	.	6.0*	.	-1.5	3.3	.
COc1ccc(NS(=O)(=O)Cc2ccccc2Cl)cn1	-3.6	-0.3	20.2	0.7	1.8	-6.0
C=CCSc1nc2ccccc2n1C(=O)/C=C/c1cc(OC)c(OC)c(OC)c1	.	1.4	54.1*	.	6.8	-6.0
O=C(c1ccccc1)C(CCC(CN1CCOCC1)C(=O)c1ccccc1)CN1CCOCC1 (stereo not drawn)	3.4	-0.4	53.4*	1.7	7.7	-6.3
CC(C)(C)c1ccc(C(=O)OCCNC(=O)c2c(Cl)nc3ccccn23)cc1	1.1	-3.3	-7.9	-0.9	6.9	-5.4
Cc1ccccc1Nc1nc(N)nc(COC(=O)c2cccc(S(=O)(=O)NCc3ccccc3)c2)n1	.	5.0*	.	-2.2	-6.4	.
SMILES	Candida biofilm	GALR2 agonist	S1P2 antag	Phagocyt inh	GALR2 antag	S1P2 ag
S=C(NC1CCCCC1)N(CCc1ccccc1)CCc1ccccc1	.	-1.4	.	71.1*[artifact]	1.6	.
c1csc(C2=Nn3c(nnc3-c3ccncc3)SC2)c1	7.6	-2.1	49.0*	.	18.2	-9.6
Cc1cc(-n2c(=O)c(C#N)cc3c(=O)n4ccccc4nc32)no1	.	30.6*	.	0.4	-37.2	.
CC(=O)C1=C(O)C(=O)N(CC#N)C1c1cccs1 (stereo not drawn)	-0.9	-1.3	15.1	0.7	-3.5	36.5*
CCOC(=O)c1sc2nc(C3CC3)cc(-c3ccc(OC)cc3)c2c1N	.	-1.0	12.6	-1.7	-8.4	3.8
COc1ccc(/C=N/NC(=O)CNc2n[nH]c(=O)[nH]c2=O)cc1OC	.	-0.1	.	96.9*[artifact]	0.2	.
CCN(CC)c1ccc2cc(C(=O)NNC(=O)c3ccc(S(=O)(=O)N4CCCCC4)cc3)c(=O)oc2c1	.	-0.7	.	-4.3	-11.6	.
CC1(C)CC2(CC(C)(C)N1)OC(=O)N1CCc3ccccc3C12C (stereo not drawn)	-4.8	-0.3	.	0.4	13.1	.
CCCCOc1ccccc1C1C(C(=O)OC)=C(C)N(C)C(C)=C1C(=O)OC	2.3	-1.6	-20.0	.	-0.5	-1.1
Cc1ccc(C)c(NC(=S)NC(NC(=O)Cc2cccc3ccccc23)C(Cl)(Cl)Cl)c1 (stereo not drawn)	1.2	1.1	18.2	.	-0.1	26.0*
COc1ccccc1/C=N/NC(=O)c1nnn(-c2nonc2N)c1CSC1=NCCS1	.	-0.9	.	-6.8	-1.1	.
Cc1cc(C)n(-c2nc(NCC(C)O)c3c4c(sc3n2)CCCC4)n1 (stereo not drawn)	8.2	8.8*	6.3	0.2	-10.8	-5.0
COc1cccc(C(=O)NC(C)C(c2cccs2)N2CCN(C)CC2)c1 (stereo not drawn)	7.2	-3.2	-5.9	-0.5	-0.7	-5.2
Cc1cccc(-n2ncc3c(NC(C)C)ncnc32)c1	3.3	-1.9	.	-1.7	27.0*	.
CCOC(=O)C1=C(C)Nc2sc(C(=O)c3ccc(C)cc3)c(N)c2C1c1ccc(C(=O)OC)cc1 (stereo not drawn)	.	5.5*	.	7.6	1.2	.
CCCCCCOC(=O)C(C#N)c1nc2ccccc2nc1N1CCOCC1 (stereo not drawn)	5.4	-0.8	65.9*	1.0	-1.8	-0.5
Cc1cccc2nc(CSc3nc4[nH]ncc4c(=O)n3-c3ccccc3Cl)cc(=O)n12	4.9	1.9	.	-0.6	13.4	.
Cc1cc(C(=O)O)ccc1-n1c(C)ccc1C	-1.2	-2.0	10.3	.	-0.1	25.4*
O=C(Nc1cccnc1)c1c(F)c(F)c(F)c(F)c1F	22.7*	-3.4	12.4	0.9	5.3	-3.9
O=C(N/N=C/c1c[nH]c2ccccc12)c1[nH]c2ccc(Br)cc2c1-c1ccccc1	.	8.1*	.	22.1	13.3	.
S=C(NCc1ccccn1)Nc1ccc(Cl)c(Cl)c1	.	-1.6	46.6*	-1.4	0.8	-5.2
CC(=O)c1cccc(NC(=O)C(OC(=O)/C=C/c2ccc3c(c2)OCO3)c2ccccc2)c1 (stereo not drawn)	.	-1.8	-2.6	-0.7	4.9	-3.6
CCOC(=O)c1c(-c2ccc(F)cc2)csc1NC(=O)c1c(-c2ccccc2)noc1C	.	0.9	.	129.4*[artifact]	-6.6	.
Cc1c(NC(=O)c2cc(-n3cnnc3)ccc2Cl)cccc1-c1nc2ccccc2o1	-1.5	-4.4	55.7*	.	11.0	-5.1
O=C(CSc1ccc2nnc(-c3ccccn3)n2n1)N1CCOCC1	46.2*	-4.2	-10.1	-1.0	-2.0	-3.2
CCC(=O)Nc1ccc(C(=O)OCc2ccc(Cl)c(Cl)c2)cc1	.	-1.5	.	-3.6	2.4	.
